This is part of a sample that, as a whole, favours compounds with a hit. Of some 83,000 tested, about 20% had one in any assay.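 Cells were grown in 96-well plates and exposed to the test compound at a single concentration for 48 hours; results are reported as percent growth, with values below 10 considered active.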 Calls of active or inactive are those of the source.
What follows are compounds tested on UACC-62 melanoma (assay: NCI-60 one-dose screen, 48 h (100 = growth as untreated, 0 = no growth, -100 = all killed)). Conditions: 10 µM unless noted.
Procedure: Growth inhibition of the UACC-62 human tumor cell line is measured as a screen for anti-cancer activity. Cells are grown in 96 well plates and exposed to the test compound for 48 hours. Compounds are tested at a single concentration, which is 10^-5 M for most compounds. The reported endpoint is percent growth (GI% or GIPRCNT), where numbers from 0 - 100% represent growth inhibition, and numbers from -100% - 0 represent cell death. For example, a value of 40 represents 60% growth inhibition. A value of 0 means no net growth occurred over the course of the experiment. A value of -40 indicates 40% of cells at the beginning of the experiment died by the end of the experiment. A value of -100 means all cells are dead at the end of the experiment.
NCI-60 Human Tumor Cell Lines Screen was performed using the standard one-dose NCI protocol, which is described in more detail at https://dtp.cancer.gov/discovery_development/nci-60/default.htm.
Compounds with GIPRCNT values below 10 were considered active. Activity score was based on GIPRCNT using the following formula: […]
Score is 0 for GIPRCNT values of 100 or above, 50 for GIPRCNT values of 0, and 100 for GIPRCNT values of -100.

| SMILES | growth |
| --- | --- |
| CCO/C=N/S(=O)(=O)c1cc2c(cc1Cl)NC=NS2(=O)=O | 104% (inactive) |
| C[C@]12CC[C@@H]3c4ccc(O)cc4CC[C@H]3[C@@H]1C[C@H](O)C2 | 43.6% (inactive) |
| COc1cc(C(=O)Nc2cc(OC)c3ccn(C)c3c2)cc2c1C[C@]1(C)CC[C@@H](O)C(C)(C)[C@H]1O2 | -8.05% (active) |
| COc1ccc2nc(-c3ccc(OC)c(OC)c3)cc(-c3nnc(SCC(=O)Nc4ccc(C(C)=O)cc4)o3)c2c1 | 102% (inactive) |
| CCCCc1ccc(N=Nc2ccc(OCC[N+](C)(C)C)cc2)cc1 | 53.9% (inactive) |
| CCc1n(Cc2ccc3ccccc3c2)c2ccccc2[n+]1Cc1ccc2ccccc2c1 | 50.6% (inactive) |
| COC(=O)c1cc2c3c(cc(O)c2[nH]1)N(C(=O)C1Cc2cc(OC)c(OC)c(OC)c2N1)CC3CCl (stereo not given) | -61% (active) |
| COc1ccc(-c2cs/c(=N\N=C\c3ccc(O)cc3O)n2/N=C/c2ccc(O)cc2O)cc1 | -36.3% (active) |
| Nc1cc(N)nc(SCC(=O)O)n1 | 99.1% (inactive) |
| CC(=O)OC[C@]12CC[C@@H](c3cn(Cc4ccc(Cn5cc([C@@H]6CC[C@]7(COC(C)=O)CC[C@]8(C)[C@H](CC[C@@H]9[C@@]%10(C)CC[C@H](OC(C)=O)C(C)(C)[C@@H]%10CC[C@]98C)[C@@H]67)nn5)cc4)nn3)[C@@H]1[C@H]1CC[C@@H]3[C@@]4(C)CC[C@H](OC(C)=O)C(C)(C)[C@@H]4CC[C@@]3(C)[C@]1(C)CC2 | 95.8% (inactive) |
| O=C(Nc1nc(-c2ccccc2Cl)cs1)c1cc(-c2ccc(Br)cc2)nc2ccccc12 | 48.8% (inactive) |
| CCCS(=O)(=O)Nc1ccc(F)c(C(=O)c2c[nH]c3ncc(-c4ccc(OCCCC5CCCCN5)nc4)cc23)c1F (stereo not given) | -22% (active) |
| Cc1cc(C)cc(Nc2nccc(-c3c(-c4ccc(F)cc4)ncn3C3CCNCC3)n2)c1 | 21.6% (inactive) |
| COc1ccccc1C(=O)/C=C/c1cc2cccc(OC)c2[nH]c1=O | -29.1% (active) |
| CC(C)(C)c1nn(-c2ccccc2)c2c1COCN2Cc1ccc(Cl)cc1 | 72.8% (inactive) |
| COc1ccc(/C=C/C(=O)C(CC2CCC2)C(=O)/C=C/c2ccc(OC)c(OC)c2)cc1OC | -65.5% (active) |
| O=C1C(=O)c2c(nc3ccc(C(F)(F)F)cn23)-c2ccccc21 | -82.4% (active) |
| Cc1nc2sc(C(=O)Nc3cccc4ccccc34)c(N)c2cc1C(C)O (stereo not given) | 36% (inactive) |
| COc1ccc(/C(=N\O)c2cc(C)c(OC)c(C)c2)cc1O | 35.3% (inactive) |
| NC(=O)CN1C(=O)c2ccccc2C1=O | 95.7% (inactive) |

| SMILES | growth |
| --- | --- |
| CC1CCCN(CCCCCOc2ccc3oc4ccc(Cl)cc4c(=O)c3c2)C1 (stereo not given) | -43.1% (active) |
| Cc1nn(-c2ccc(-c3ccc(OC(F)(F)F)cc3)cc2)c2nc(-c3ccccc3)nc(N)c12 | 99.9% (inactive) |
| CN1CCN(S(=O)(=O)O[C@@H]2C(=O)N(c3cc4c5ccccc5ccc4c4ccccc34)[C@H]2c2ccc(F)cn2)CC1 | 86.5% (inactive) |
| CC(C)(C)c1ccc2oc(=O)n(SC(Cl)(Cl)Cl)c2c1 | 109% (inactive) |
| O=c1c2ccccc2oc2ccc(OCCCCCCN3CCCCCC3)cc12 | -53.4% (active) |
| CCOC(=O)C1=C(C)n2nc(CC#N)c(C#N)c2NC1c1ccc(Cl)cc1 (stereo not given) | 94.4% (inactive) |
| O=[N+]([O-])c1ccc(N=Nc2c(O)c(N=Nc3cc([N+](=O)[O-])cc([N+](=O)[O-])c3O)cc(N=Nc3cc(S(=O)(=O)O)cc4cc(S(=O)(=O)O)cc(O)c34)c2O)cc1 | 95.5% (inactive) |
| Nc1c(C(=O)c2ccccc2)sc2nc(-c3cc4ccccc4o3)cc(-c3ccc(Cl)cc3)c12 | 102% (inactive) |
| O=Cc1[nH]c(Sc2ccccc2)c2ccccc12 | 62.3% (inactive) |
| C#C[C@@]1(O)[C@@H](CO)O[C@@H](n2cc(Cl)c3c(N)ncnc32)[C@@H]1O | -54.2% (active) |
| C=C1C(=O)O[C@H]2[C@H]1CC/C(COC(=O)CCCCCCCCC(=O)OC/C1=C/CC[C@@]3(C)O[C@H]3[C@H]3OC(=O)C(=C)[C@@H]3CC1)=C\CC[C@@]1(C)O[C@@H]21 | -18.8% (active) |
| O=[N+]([O-])c1cccc(CN(Cc2cccc([N+](=O)[O-])c2O)c2ccccc2)c1O | 69.6% (inactive) |
| Cc1cc(C)c(NC(=O)c2sc3nc4c(cc3c2N)CCCCCC4)c(C)c1 | 34.5% (inactive) |
| CC(/C=C/c1ccccc1)=N/NC(=O)c1ccncc1 | 94.1% (inactive) |
| CSc1nc(-c2cccs2)c2c(N)[nH]nc2n1 | 93.7% (inactive) |
| COc1cc(F)c(-c2nc3c(C)cccc3n2Cc2c(F)cccc2F)c(F)c1 | 64.5% (inactive) |
| c1ccc(Sc2ncccn2)nc1 | 93.6% (inactive) |
| CCOc1ccc(C2N(c3cc(OC)c(OC)c(OC)c3)C(=O)C2(F)F)cc1 (stereo not given) | 51.6% (inactive) |
| CNCc1cccc2c1OCCOCCOCCN(CCN1CCOCC1)S(=O)(=O)c1ccc(cc1)-c1cnc(N)c(n1)C(=O)N2 | 73% (inactive) |
| CCCCC1=c2c([nH]c3ccc(OC)cc23)=NC2C=CC=NC12 (stereo not given) | 94.5% (inactive) |

Source: PubChem BioAssay (NCI)
